Compound activity deposited in PubChem BioAssay by National Center for Advancing Translational Sciences (NCATS).
Hits are enriched below; roughly 2.8% of the tested compounds scored in any of these assays.
PI5P4K alpha inh: blocks human PI5P4K alpha kinase activity. P48426. PI5P4Kalpha enzyme, ADP-Glo luminescence, 60 min; hits give low values. max response, %. actives 1.2% (n = 330,000). AID 652105; active means max response of -50% or lower; inconclusive means between -30% and -50%; inactive means -30% or higher; further: value at the top dose of about 77 µM
Target sequence (P48426 whole entry, looked up): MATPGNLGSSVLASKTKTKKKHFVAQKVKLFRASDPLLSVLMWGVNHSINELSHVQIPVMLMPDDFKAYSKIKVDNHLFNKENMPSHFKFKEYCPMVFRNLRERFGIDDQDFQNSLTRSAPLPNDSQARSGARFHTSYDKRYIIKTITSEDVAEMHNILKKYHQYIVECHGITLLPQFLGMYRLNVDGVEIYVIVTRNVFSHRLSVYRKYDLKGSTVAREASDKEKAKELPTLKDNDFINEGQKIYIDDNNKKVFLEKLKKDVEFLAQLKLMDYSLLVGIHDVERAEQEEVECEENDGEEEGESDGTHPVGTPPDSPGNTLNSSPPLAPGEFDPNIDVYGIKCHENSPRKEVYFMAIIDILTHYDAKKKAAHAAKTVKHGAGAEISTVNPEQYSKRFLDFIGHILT
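Luminescence from ADP-Glo served as readout of PI5P4Kalpha activity in a qHTS format. Reaction: enzyme, substrate, compound, ATP at 5 microM final, 60 min at RT.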
POLI inh: inhibitors of human DNA polymerase iota; Pol iota fluorescent replication assay, 10 min; Potency, µM (highest dose often 115 µM), most hits filed as inhibitors; actives 1% (n = 390,000); Q9UNA4
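Pol iota at 10 nM preincubated 15 min with compounds at room temperature; reaction started with fluorescent substrate, 50 nM final. Fluorescence read kinetically at 0 and 10 min; buffer-only wells as negative control.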
POLH inh: DNA polymerase eta (human) inhibition; Q9Y253; Potency, µM (highest dose often 114 µM), usual class: inhibitors; actives 1.2% (n = 390,000); recombinant Pol eta, fluorescent DNA replication assay
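Pol eta (10 nM) was preincubated with compounds for 15 min at room temperature, after which fluorescent replication substrate (50 nM final) was added to start the reaction. Fluorescence was read kinetically at 0 and 10 min.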
WRN inhibitor: WRN helicase (human) inhibition; Potency, µM (series often up to 114 µM), hits mostly inhibitors; AID 651768; WRN helicase unwinding, fluorescent forked duplex, kinetic; actives 0.46% (n = 360,000); Q14191; further: nearly all actives have a fitted effect of over 55% in size
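Kinetic red-fluorescence monitoring (525/598 nm) tracks WRN helicase activity after 100 nM fluorophore-quencher forked duplex and 2 mM ATP are added to 20 nM enzyme pretreated 15 min at room temperature with compound.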
Pol beta inh: inhibitors of human DNA polymerase beta; P06746; Pol beta primer extension/strand displacement, fluorescence kinetic; Potency, µM (doses to about 114 µM), most hits filed as inhibitors; actives 1.3% (n = 340,000); AID 485314
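Kinetic readout of DNA synthesis with strand displacement by Pol beta. Compound and 10 nM enzyme sit 15 min at room temperature; 50 nM substrate starts the reaction, read immediately and at 10 min.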
Pol kappa inh: DNA polymerase kappa (human) inhibition; Q9UBT6; purified Pol kappa, fluorescent DNA synthesis assay, 10 min; Potency, µM (highest dose often 107 µM), actives largely listed as inhibitors; actives 0.53% (n = 400,000); AID 588579
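Kinetic fluorescence readout at 0 and 10 min followed reaction start with substrate at 50 nM final. Beforehand, enzyme (10 nM Pol kappa) stood 15 min with compound at room temperature; buffer-only wells were negative controls.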
A number is an active result; - = inactive; ? = inconclusive; . = not tested or not shown; ! = not confirmed by another sample; [ ] = remark or other dose. Unless noted, the call rests on the fitted dose curve; in most records, active means well fitted curve in the direction sought with a large enough effect; inconclusive means small, poorly fitted or top-dose-only effect, or another doubt; inactive means no such curve, though single readings can be large; an effect the other way counts as inactive or inconclusive.

SMILES | PI5P4K alpha inh | POLI inh | POLH inh | WRN inhibitor | Pol beta inh | Pol kappa inh
COc1cccc(N2CC(C(=O)Nc3nnc(SCC(=O)NCc4ccco4)s3)CC2=O)c1 (centres undefined) | -61 | 40µM | 32µM | - | ? | ?
CC1CCN(C(=O)CSc2nc3ncccc3[nH]2)CC1 | - | - | - | - | - | -
Cc1ccc(C2(C)NC(=O)N(CC(=O)c3ccc(Cl)s3)C2=O)cc1 (centres undefined) | ? | ? | ? | - | 20µM | -
Oc1c(Br)cc(Br)cc1/C=N/c1nc2c(s1)CCCC2 | -54 | ? | ? | ? | . | 79µM
Cc1nnc2ccc(-c3ccc(NS(=O)(=O)c4ccccc4[N+](=O)[O-])cc3)nn12 | - | ? | 40µM | -[11.6 µM] | . | ?
N#Cc1ccc(N=c2ssnc2Cl)cc1 | -91.0 | ? | - | 39.8µM! | - | -
CCC(C)Sc1nc2c(c(=O)[nH]1)C(c1cccs1)C1=C(CCCC1=O)N2 (centres undefined) | ? | ? | ? | - | 25.1µM | -
Cc1cc(C)cc(Nc2cc(C(=O)NC3CCC(C)CC3)c3ccccc3n2)c1 (centres undefined) | . | - | 89.1µM | . | - | -
O=C(Cc1ccc(S(=O)(=O)N2CCCC2)s1)N1CCN(c2ccccc2)CC1 | - | - | - | - | 31.6µM | -
CCN(CC)S(=O)(=O)c1cccc(NC(=O)C2CC(=O)N(c3ccc4c(c3)OCCO4)C2)c1 (centres undefined) | - | - | - | - | . | -
CC12CCC(=O)N1C(C(=O)Nc1cccc(S(=O)(=O)N3CCCCC3)c1)CS2 (centres undefined) | - | ? | - | - | . | -
O=C(CS(=O)c1ccc(C(F)(F)F)cc1[N+](=O)[O-])Oc1ccccc1 (centres undefined) | - | ? | - | - | - | -
Cc1cccc(N=Nc2c(C)c(C#N)c(O)[nH]c2=O)c1 | ? | - | - | - | - | -
O=C(Nc1ccc2nc(-c3ccco3)c(-c3ccco3)nc2c1)NC1CC1 | -74.6 | 1.26µM | 1.26µM | 10µM | 3.55µM | 10µM
C=C1C=C(C(F)F)n2ncc(C(=O)NCc3ccccc3OC)c2N1 | . | - | . | . | . | -
Cc1ccc(/C=N/NC(=O)c2nnn(-c3nonc3N)c2CSc2ccccc2)o1 | - | - | - | - | - | -
C=CCn1c(SCC(=O)NCC2CCCO2)nc2scc(-c3ccco3)c2c1=O (centres undefined) | . | ? | - | -[11.6 µM] | 7.1µM | -
Cc1ccc(NC(=O)CSc2nc3ccccc3n2CC(=O)N(C)C2CCCCC2)cc1C | . | - | - | . | - | -
C[N+]1(CC(=O)c2ccc3c(c2)CCCC3)CCOCC1 | . | - | . | . | . | -
COc1ccc(NC(=O)COC(=O)c2cc3c(s2)CCC3)cc1 | ? | 32µM | 45µM | - | . | ?
COc1ccc(CNCCc2ccc([N+](=O)[O-])cc2)c(OC)c1OC | - | - | - | - | - | -
COc1ccc(N2CSC3=C(C#N)C(c4cc(OC)c(OC)cc4OC)CC(=O)N3C2)c(OC)c1 (centres undefined) | ? | ? | - | - | - | -
CN(CC(=O)NC(=O)NCc1ccccc1)CC(=O)Nc1ccc(Cl)c(C(F)(F)F)c1 | - | 89.1µM | - | -[11.6 µM] | . | -
NC(C(=O)O)C(O)c1ccc(O)c(O)c1 (centres undefined) | . | . | . | . | . | 0.24µM
O=C1CC(c2ccc(Cl)cc2)CC(=O)C1CS(=O)(=O)c1ccccc1 (centres undefined) | -57.9 | - | - | - | - | -
SMILES | PI5P4K alpha inh | POLI inh | POLH inh | WRN inhibitor | Pol beta inh | Pol kappa inh
O=[N+]([O-])c1cc([N+](=O)[O-])c(Oc2cccc3c2CCCC3)cc1NN1CCCCC1 | - | - | - | - | . | -
COc1cccc(C(=O)N2CCOCC2)c1 | - | - | - | - | - | -
COc1ccc(C(=O)Nc2cccc(S(C)(=O)=O)c2)cc1OC | - | - | - | - | - | -
COc1ccc(CNS(=O)(=O)c2ccc3c(c2)NC(=O)C(C)C(=O)N3)cc1 (centres undefined) | . | - | - | . | - | -
COc1ccc(N(Cc2cc(=O)[nH]c3ccccc23)C(=O)CCl)cc1 | - | - | 35.5µM | - | - | -
COc1cc(C=C2C(=O)OC(c3ccccc3)OC2=O)cc(Br)c1O (centres undefined) | - | - | - | - | - | -
COc1cccc(OCc2cc(/C=N/Nc3ccc(C(=O)O)cc3)ccc2OC)c1 | ? | - | 50µM | - | - | -
Cc1ccc(-c2csc(=Nc3ccc(F)cc3)n2Cc2ccc3c(c2)OCO3)cc1C | . | - | - | . | - | -
COc1cccc(NS(=O)(=O)c2ccc3[nH]cc(C(=O)NC4CCCCC4)c(=O)c3c2)c1 | . | ? | 89µM | . | ? | -
O=C(/C=C/c1ccccc1)NC(=S)NNC(=O)c1ccco1 | - | - | - | - | - | -
CC(=O)c1ccc(NC(=O)Cn2cc3c(n2)CCCC3)cc1 | . | - | - | . | - | -
COc1ccc(C2=NS(=O)(=O)N(C)C(C(=O)Nc3ccc(OC(F)(F)F)cc3)=C2)cc1 | . | - | . | . | - | -
C/C=C\C=C/C(=O)Nc1cccc(C2=NOC3(C2)C[C@@H](C(N)=O)N(C(=O)/C=C/CC)C3)c1 (some centres undefined) | -65 | 28µM | 22µM | ? | - | ?
CCn1c(SCC(=O)Nc2oc(-c3ccccc3)c(-c3ccccc3)c2C#N)nnc1-c1ccco1 | - | - | - | - | - | -
CC(C)(C)c1ccc(C(=O)N/C(=C\c2ccco2)C(=O)Nc2ccccc2C(=O)O)cc1 | ? | ? | 35.5µM | - | ? | ?
CCOC(=O)C1CCCN(C(=O)c2cc(C)oc2C)CC1 (centres undefined) | - | . | . | - | . | .
O=C(COc1ccc(Br)cc1Cl)c1ccc[nH]1 | - | - | - | - | ? | -
CC/C(C)=N/Nc1nc2c(c(=O)[nH]c(=O)n2C)n1Cc1ccccc1 | - | 16µM | ? | -[11.6 µM] | ? | -
CCn1cc2nc(SCC(=O)Nc3ccccc3C(F)(F)F)n(Cc3ccc(C)cc3)c(=O)c2n1 | . | 45µM | - | . | 10µM | ?
CC(=O)CS(=O)(=O)c1ccc(Oc2ccc(S(=O)(=O)CC(C)=O)cc2)cc1 | - | ? | ? | - | 32µM | ?
